In all, about 6,200 compounds went through this assay and about 2,900 (47%) were called active. So high a share suggests a set chosen from earlier hits. This is one part of the list. Values without a mark were called inactive. No stated cut-off is given here; in the data, active means inhibition above about 50%; inactive means the rest.

By inhibition is commonly meant the drop in the measured response relative to a control, in per cent.

The nature of this experiment: Mycobacterium tuberculosis growth inhibition, primary screen (AID 1259343). Conditions: inhibition: at 10 µM, stronger effect = higher value; outcome: 10 uM.
As for `COc1ccc(OCc2cc(C(=O)N3CCCCCC3)no2)c(Cl)c1`, the inhibition is 42%. Turning to `O=c1c(Oc2ccc(F)cc2)coc2cc(O)ccc12`, the inhibition was 103% (active). For the compound `COc1ccc(N(C)S(=O)(=O)c2ccc(OC)c(N3CCN(C(=O)C4CCC4)CC3)c2)cc1`, the inhibition is -12.6%. In the case of `CCCc1cc(=O)[nH]c(-n2nc(C)cc2NC(=O)c2ccc(F)cc2)n1`, the inhibition was 101% (active). As for `Fc1ccc(OCc2nc(CSc3nnnn3C3CC3)cs2)cc1`, the figure is 4.6%; as for `Cc1c(C(=O)NCc2ccco2)c(C2CC2)nn1-c1ccc(Cl)c(Cl)c1`, 91% (active); as for `O=C(NS(=O)(=O)c1ccccc1F)c1ccc2c(c1)OCO2`, 98.4% (active). As for `CC(Cn1cccn1)NC(=O)c1ccc(Br)o1` (stereo not drawn), the inhibition is 22.1%. For `O=C1CCCc2c1[nH]c1ccc(-c3ccccc3CO)cc21`, the inhibition is 90.3% (active).

Take `Cc1[nH]n(-c2cccc(Cl)c2)c(=O)c1C=NCCc1ccccc1`: the inhibition was 72.9% (active).

For the compound `COc1cc(C)c(CN(C)C(=O)CCl)cc1OC`, the inhibition is -15.9%.

In the case of `CN=c1scc(-c2ccccc2)n1N=Cc1ccccc1Br`, the inhibition was 6.14%.

Turning to `N#Cc1c(NC(=O)c2ccco2)sc2c1CCCCC2`, the inhibition is -3.03%. As for `CCOc1ccc(NC(=O)c2cn(-c3cc(N4CCOCC4)ncn3)cn2)cc1`, the figure is 74.7% (active). As for `COc1ccc(N2C(=O)C3N=NN(Cc4ccccc4)C3C2=O)cc1Cl` (stereo not drawn), the figure is 20.8%. For `CCCCOC(=O)c1ccc(Nc2ncnc3c2nnn3C)cc1` the value was 9.62%; for `N#CC(C(=O)C1c2ccccc2-c2ccccc21)c1nc2ccccc2s1` (stereo not drawn), 33.3%. With `Cc1cc(=O)[nH]c(-n2nc(-c3cccs3)cc2NC(=O)COc2ccccc2F)n1`, the inhibition was -30.7%. As for `CC(C)CN(CC(=O)Nc1nc(CC(=O)NCc2ccc(F)cc2)cs1)C(=O)c1ccc(Cl)cc1`, the figure is -3.41%; as for `CCCC(C)NC(=O)CSc1nnc(-c2ccc(Cl)cc2)o1` (stereo not drawn), 95.8% (active); as for `Cc1cc(C(=O)N2CCCC(C(=O)c3ccc(-c4ccccc4)cc3)C2)no1` (stereo not drawn), 79.4% (active). As to `Cc1nc(NCCNC(=O)Nc2ccc(F)c(Cl)c2)cc(N2CCCC2)n1`, the inhibition was 58.8% (active). Turning to `CC1CCC(C(C)C)C(OC(=O)Cn2c(-c3ccccc3)[n+](C)c3ccccc32)C1` (stereo not drawn), the inhibition is 36.3%. As to `CCOc1ccc(-n2c(C)cc(C(=O)COc3cccc(-n4cnnn4)c3)c2C)cc1`, the inhibition was 89.6% (active).

In the case of `CC(C)CCOc1ccc(C=C(C#N)C#N)cc1`, the inhibition was 51.5% (active). As for `COc1ccc(C(C)NC(=O)Cc2ccccc2Cl)cc1F` (stereo not drawn), the inhibition is 74.1% (active). As for `CCCCNC(=S)N1CC2(C)CC1CC(C)(C)C2` (stereo not drawn), the figure is 90.3% (active). `CCc1cnc(N2CC[C@@H](c3ccc4ccccc4c3)[C@H](O)C2)nc1`: the inhibition was 86.1% (active).

On to `COc1ccccc1NC(=S)N=C1CCN(c2ccccc2)N1`, for which the inhibition is 19.3%. As for `CN(C)c1ccc(N=C2N=C(Nc3ccc(N(C)C)cc3)c3ccccc32)cc1`, the figure is 44.8%. As for `Cc1cc(N2CCNCC2)nc(-c2ccc(C(F)(F)F)cc2)n1`, the inhibition was 82% (active).

As to `N#Cc1cc(C(=O)c2cc(Cl)cc(Cl)c2O)cn(-c2nccs2)c1=O`, the inhibition was 25.4%. With `CCCC(C)C(=O)Nc1ccc(-c2nccs2)cc1` (stereo not drawn), the inhibition is 89.9% (active).

Take `O=C(NCC1CCCO1)C12CC3CC(CC(C3)C1)C2` (stereo not drawn): the inhibition was 81.2% (active).

On to `O=C(Nc1nnc(-c2ccc3c(c2)OCCO3)o1)c1cccc2ccccc12`, for which the inhibition was 98.7% (active). For `Cc1cccc(OC(C)C(=O)Nc2nc(C(C)C)cs2)c1` (stereo not drawn) the value was 29.5%. As for `Fc1ccc(-c2[nH]ncc2CN2CCC(c3ccccc3F)C2)c(F)c1` (stereo not drawn), the figure is 84.8% (active); as for `CN(Cc1ccsc1)C(=O)Nc1ccc(C(F)(F)F)cc1`, 44.2%; as for `FC(F)Oc1ccc(N=C2SCC3CCCCN23)cc1` (stereo not drawn), 82.4% (active).

`Cc1cccc(-c2nnc(C(C)Oc3ccccc3C#N)o2)c1` (stereo not drawn): the inhibition is 23.4%. As for `COc1ccc(CCCc2n[nH]c(=S)o2)cc1`, the figure is 99.7% (active). For the compound `CC1(C)CC(=O)C(Sc2ccc(Br)cc2)=C(O)C1`, the inhibition is 57.1% (active). `O=c1cc(CSc2ccc(Cl)cc2)nc2nc[nH]n12`: the inhibition was 30%.

Turning to `O=C(C=Cc1ccc2c(c1)OCO2)c1ccc(Cl)cc1Cl`, the inhibition was 73.5% (active). For `Cc1ccccc1OCC(=O)Nc1ccc2c(c1)CCC(=O)N2CCC(C)C`, the inhibition is 9.17%. On to `CCc1nc(C)c(-c2nc(CCc3ccccc3)no2)s1`, for which the inhibition is 49.3%.

Turning to `c1ccc(CN2CCN(c3nc(-c4cccnc4)nc4ccccc34)CC2)cc1`, the inhibition is 26.4%. As for `CC(C)Oc1ccc(NC(=O)C2CCOCC2)cc1Cl`, the figure is 95.4% (active); as for `COc1ccc(C=C2CC3C4CC=C5CC(O)CCC5(C)C4CCC3(C)C2O)cc1` (stereo not drawn), -0.03%; as for `Cc1ccc(C=NNC(=S)NCCCN2CCOCC2)s1`, 102% (active). As for `N#CC(C#N)=C1C=C2C=C(N3CCCCCC3)CCC2CC1` (stereo not drawn), the figure is 73.5% (active); as for `N#Cc1nc(-c2ccc(Cl)cc2)oc1NC1CC1`, 26.7%; as for `CCCCC1C=CCN1C(=O)c1c(O)cccc1O` (stereo not drawn), 3.76%. As for `CCn1cc(C(CC(=O)O)c2cccc(F)c2)c2ccccc21` (stereo not drawn), the figure is 18.8%; as for `O=C(CC1SC(=NCc2ccco2)NC1=O)Nc1ccc(OC(F)(F)F)cc1` (stereo not drawn), 21.7%; as for `O=C(Nc1ccc2c(c1)Cc1ccccc1-2)C1CCCO1` (stereo not drawn), 81.9% (active).

Regarding `COCc1cccc(C(=O)Nc2nc(C3CC3)cs2)c1`, the inhibition was 5.98%. As for `Cc1ccc2oc(CN3CCN(c4cc(N)nc(N)n4)CC3)c(C)c2c1`, the figure is 34.6%; as for `O=C(O)c1cc(Br)c2ccccc2c1O`, 96% (active).

With `O=c1[nH]cnc2c1nnn2-c1ccc(OC(F)(F)F)cc1`, the inhibition was 49.2%.

As to `COc1ccc(-c2nc(CN3CCN(c4nc5ccccc5s4)CC3)c(C)o2)c(OC)c1`, the inhibition is 15.8%. As for `O=C(O)c1cc(-c2cccs2)nn1-c1ccc(Cl)c(Cl)c1`, the figure is 51.3% (active); as for `O=C(CN1CCCC1=O)Nc1ccc(C23CC4CC(CC(C4)C2)C3)cc1`, 81.6% (active); as for `CCOC(=O)c1nnc2n(c1=O)CCN2c1ccc(OC)cc1`, 31.9%. Take `Oc1ccc(C=NNc2ncnc3scc(-c4ccccc4)c23)c(O)c1`: the inhibition is 12.7%. For the compound `Cc1nnc2sc(-c3ccccc3NC(=S)NC(=O)c3cc4ccccc4o3)nn12`, the inhibition was 57.4% (active). For `Cc1cc(Cl)ccc1OCc1ccc(C(N)=O)cc1`, the inhibition is 68.2% (active). Consider `CCCN(CC1CC1)c1oc(-c2ccc(F)cc2)nc1C#N`, for which the inhibition was 12.7%.

As to `O=C(O)c1ccccc1CSc1ccc(N2CCCCC2)cc1`, the inhibition was 34.9%. As to `CC1CCN(C(=S)NC2CC3CCC2C3)CC1` (stereo not drawn), the inhibition was 67.5% (active).

Take `CCSc1nc2c(c(C3CC=CCC3)c1C#N)CCC2` (stereo not drawn): the inhibition is 45.2%. As for `COC(=O)CNC(=O)c1ccc([N+](=O)[O-])o1`, the figure is 44.5%; as for `O=c1c(Cl)c(N2CCN(c3ccccc3)CC2)cnn1Cc1ccccc1Cl`, 17.9%. `Cc1cccc(CSc2ncnc3c2nnn3Cc2ccc(F)cc2)c1`: the inhibition is 15.2%. On to `O=[N+]([O-])c1cc(Cl)ccc1Oc1ccc2ccccc2c1`, for which the inhibition was 77.2% (active). Turning to `CCc1nc2c(OCCOc3ccc(F)cc3)cccn2c1N(C)C(=O)c1ccccc1F`, the inhibition is 45.2%. Turning to `c1csc(-c2noc(CSc3nc4ccccc4o3)n2)c1`, the inhibition was 100% (active). In the case of `Cc1csc2nc(CNc3cccc(C#Cc4cccs4)c3)cc(=O)n12`, the inhibition is 60.6% (active).

For `O=C(Nc1nnc(-c2ccc(Cl)cc2)o1)c1ccncc1`, the inhibition was 21.6%. For `Fc1ccccc1-c1nnc(SCc2ccccc2Br)o1` the value was 1.69%; for `Cc1cc(Cl)ccc1NS(=O)(=O)c1ccc(F)c(F)c1F`, 23.8%. `COc1ccc2cc(CN(C)c3ccc(C#N)cn3)ccc2c1`: the inhibition was 19.4%.

For the compound `FC(F)(F)c1ccnc(NCC2COc3ccccc3O2)n1` (stereo not drawn), the inhibition was 96.6% (active).

For the compound `O=C(C=Cc1cccs1)NC1CCCCCC1`, the inhibition is 61.3% (active).

For `O=S(=O)(/C=C/c1ccc(Cl)cc1)Oc1ccc(F)c(F)c1`, the inhibition was 92.7% (active). For `CC(C)N=C1NN=C(c2c[nH]c3ccccc23)C(c2ccccc2)S1` (stereo not drawn) the value was 2.32%.

With `N#CC(Cc1ccccc1)NC(=O)/C=C/c1ccccc1Br` (stereo not drawn), the inhibition was 88.1% (active). As for `N#CC(=Cc1cccc2ccccc12)c1ccccn1`, the figure is 22.6%; as for `c1ccc(OCCCCn2nnc3ccccc32)cc1`, 21.5%; as for `O=C1/C(=C/c2ccc(O)cc2)C(N2CCOCC2)=NN1c1ccc([N+](=O)[O-])cc1`, 36.6%.

As to `CCc1cc(=O)[nH]c(-n2nc(C)cc2NC(=O)c2cccc([N+](=O)[O-])c2)n1`, the inhibition is 102% (active). For `Cc1cccc(-n2cc(CNCC3CCCO3)c(-c3cccc(F)c3)n2)c1` (stereo not drawn) the value was “inactive”; for `Cc1cc(C)cc(NC(=O)CSc2ccc(-c3ccncc3)nn2)c1`, 84.3% (active).

With `Cc1nc(SCc2ccc(C(=O)O)cc2)nc(N2CCN(C/C=C/c3ccccc3)CC2)c1C`, the inhibition is 5.19%. `CC(=NNc1nc(C)cc(C)n1)c1cc2c(ccc3ccccc32)o1`: the inhibition was 16.4%. For `COC(=O)c1ccc(NC(=O)CCc2ccncc2)cc1C` the value was 92.8% (active); for `Cc1cc(C(=O)Nc2ccn(-c3ccccc3)n2)c(C)o1`, 59.6% (active); for `COc1ccccc1Cn1c(C)c(C(=O)NCc2ccccc2C(F)(F)F)sc1=O`, 15.1%. As for `Cc1ccc(Oc2ccc3c(C4CC4)noc3n2)cc1F`, the figure is 64.9% (active); as for `CCc1c(C)c(C#N)c2[nH]c3ccccc3n2c1=S`, 40.8%. Turning to `CCCn1c(C2CCCCC2)nc2c(c(=O)c3ccccc3n2C)c1=O`, the inhibition was 12.9%. For `COc1ccc(OCCSc2nnnn2C2CCCCC2)cc1` the value was -35.2%; for `c1ccc(OCc2noc(CN3CC[C@@H]4CCCC[C@H]4C3)n2)cc1`, 66.7% (active).

The values above are taken from PubChem BioAssay AID1259343 (VanderVen Lab, College of Veterinary Medicine, Cornell …, 2017).
